# Measured values as given in PubChem BioAssay (NCATS).
# Inconclusive results are not listed. Entries that show only a call come without a potency. Calls of active or inactive are those of the source. The call rests on the fitted dose curve; in most records, active means well fitted curve in the direction sought with a large enough effect; inconclusive means small, poorly fitted or top-dose-only effect, or another doubt; inactive means no such curve, though single readings can be large; an effect the other way counts as inactive or inconclusive.
# Legend:
# [1] = target: Aldehyde dehydrogenase, mitochondrial (Homo sapiens) (UniProt P05091); experiment: qHTS for Inhibitors of the Aldehyde Dehydrogenase Family (ALDH2) Primary screen (AID 2061308); settings: ALDH2 enzyme inhibition qHTS, 1536-well; series mostly up to 56 µM; further: nearly all actives have a fitted effect of over 55% in size
# [2] = target: Retinaldehyde dehydrogenase 3 (Homo sapiens) (UniProt P47895); experiment: qHTS for Inhibitors of the Aldehyde Dehydrogenase Family (ALDH1A3) Primary screen (AID 2061315); settings: ALDH inhibition qHTS; series mostly up to 56 µM
SMILES,Potency [1],Potency [2]
O=C(O)c1ccc(CSc2nnc(-c3cccc([S+](=O)([O-])NC4CCCC4)c3)n2-c2ccccc2)cc1,inactive,inactive
COc1ccc(C(=O)N(Cc2ccccc2)Cc2ccccc2)cc1COc1ccc(NC(C)=O)cc1,inactive,inactive
Cc1ccc(S(=O)(=O)N2CCN(c3nc(-c4ccco4)nc4ccccc34)CC2)cc1,inactive,inactive
COc1ccc(-c2ccc(NC(=O)c3cccs3)cn2)cc1,inactive,inactive
N#Cc1c(-c2ccc(OCCOCCOCCN)cc2)no[n+]1[O-],inactive,inactive
Cc1cc(C)n2ncc(C(=O)NC3CCC(C(C)(C)C)CC3)c2n1 (stereo not drawn),inactive,inactive
CCCn1c(-c2ccc(F)cc2)nc2c(NCC3CCCN3CC)nc(C)nc21 (stereo not drawn),inactive,inactive
CCNC(=O)c1ccc(-c2ccc3ncnc(N4CCOCC4)c3c2)o1,inactive,inactive
O=C(Nc1ccc(F)c(C(F)(F)F)c1)Nc1nc(-c2ccncc2)cs1,inactive,inactive
Cc1c(P(=S)(c2ccccc2)c2ccccc2)c2ccccc2n1C(=O)Cc1ccccc1,inactive,inactive
O=C(Nc1ccc([S+](=O)([O-])Nc2nccs2)cc1)c1ccn[nH]1,inactive,inactive
COc1cc(OC)c(C(CC(=O)N2CC(C)CC(C)C2)c2ccc3c(c2)OCO3)c(OCC#N)c1 (stereo not drawn),inactive,inactive
Cc1cc(C)nc(NC(=S)N2CCN(c3cc(C#N)cc(C#N)c3)CC2)c1,inactive,inactive
Cc1ccc(-c2ccc(=O)n(CC(=O)N(C)C(C)C(C)C)n2)cc1 (stereo not drawn),inactive,inactive
